Out of some 320,000 compounds screened, about 22,000 (6.9%) were called active. Where a call stands in place of a potency, no number is given. Not shown: some 27% with an inconclusive outcome. The call rests on the fitted dose curve; in most records, active means well fitted inhibition curve with a large enough effect; inconclusive means small, poorly fitted or top-dose-only effect, or another doubt; inactive means no such curve, though single readings can be large or run the other way. The full list was thinned out, with actives kept by preference.
Experiment: Primary qHTS for delayed death inhibitors of the malarial parasite plastid, 96 hour incubation
Details: P. falciparum luciferase reporter growth; series mostly up to 28.7 µM
Summary of the method: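 Erythrocytes infected with luciferase-expressing P. falciparum were dispensed at 2% hematocrit and 0.05% parasitemia (final), then incubated with compounds 96 hours at 37 C in 5% CO2. Luminescence after detection reagent addition reported growth.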
With `CCOc1cc(C2/C(=C(/O)c3ccc(S(=O)(=O)N4CCCCC4)cc3)C(=O)C(=O)N2CCOC)ccc1O` (stereo unspecified) the Potency was “inactive”.
With `O=C1c2ccccc2C(=O)C1c1ccccc1F` the Potency was “inactive”.
With `CCOc1ccc(NC(=O)CN(C)C(=O)c2c(C)noc2C)cc1OCC` the Potency was “inactive”.
In the case of `COc1ccc(OCCC(=O)c2ccc(OC)cc2)cc1`, the Potency is reported as “inactive”.
In the case of `O=C(NC1CCCC1)C(c1ccco1)N(C(=O)c1csnn1)c1ccccc1` (stereo unspecified), the Potency is reported as “inactive”.
For `CC1CCN(C(=O)c2cccc(S(=O)(=O)N3CCCc4ccccc43)c2)CC1`, the Potency was “inactive”.
In the case of `Cc1cc(C)n2nc(C(=O)OCC(=O)N(CCC#N)c3ccc(F)cc3)nc2n1`, the Potency is reported as “inactive”.
In the case of `Cc1noc(C)c1C(=O)OCC(=O)N1CCN(S(=O)(=O)c2ccc3ccccc3c2)CC1`, the Potency is reported as “inactive”.
In the case of `COc1cc(C(=S)NCc2ccccc2)cc(Br)c1O`, the Potency is reported as “inactive”.
In the case of `CCCc1ccc(OCC(O)CN2CCN(C(=O)OCC)CC2)cc1` (stereo unspecified), the Potency is reported as “inactive”.
In the case of `O=C(Nc1cccc(F)c1)NC1CCCc2ccccc21` (stereo unspecified), the Potency is reported as “inactive”.
For `CN(CC(=O)Nc1cccc(F)c1)C(=O)C1CC(=O)N(CCc2ccccc2)C1` (stereo unspecified), the Potency was “inactive”.
For `COc1ccc(NC(=O)CCNS(=O)(=O)c2ccc3c(c2)c(=O)n(C)c(=O)n3C)cc1OC`, the Potency was “inactive”.
With `Cc1csc(NC(=O)C2=COCCO2)n1` the Potency was “inactive”.
In the case of `COc1ccc(-n2nc3c(N4CCC(C(=O)NCc5ccccc5)CC4)nnc(C)c3c2C)cc1`, the Potency is reported as 13.1 µM (active).
For `C=CCCN(Cc1ccccc1)S(=O)(=O)c1ccccc1Br`, the Potency was “inactive”.
With `O=C(NCc1ccncc1)c1ccc(NS(=O)(=O)c2cccc([N+](=O)[O-])c2)cc1` the Potency was “inactive”.
With `CN(C(=O)CSc1nnc(C2CC2)n1C)C1CCCc2ccccc21` (stereo unspecified) the Potency was “inactive”.
With `CC(C(=O)c1ccc(-c2ccccc2)cc1)[n+]1cccc(Br)c1` (stereo unspecified) the Potency was 2.33 µM (active).
In the case of `CCn1c(SCC(=O)c2ccc3ccccc3c2)nnc1-c1cccs1`, the Potency is reported as “inactive”.
With `O=C(COc1ccccc1)Nc1ccc(C(=O)N2CCCC2)cc1` the Potency was “inactive”.
For `CS(=O)(=O)c1ccc(-c2nnn(CC(=O)Nc3ccc4c(c3)OCCO4)n2)cc1`, the Potency was “inactive”.
With `COc1cc(C(=O)NN(CCC#N)C2=NS(=O)(=O)c3ccccc32)cc(OC)c1OC` the Potency was “inactive”.
With `Cc1cc(S(=O)(=O)NC2CCCC2)ccc1-n1cnnn1` the Potency was “inactive”.
With `COc1ccc(NC(=O)/C(Cl)=C(/Cl)S(=O)Cc2ccc(C)cc2)cn1` (stereo unspecified) the Potency was “inactive”.
For `CCn1c(SCC(=O)NC2CCCC2)nnc1-c1ccoc1C`, the Potency was “inactive”.
With `O=C(NCc1ccco1)c1ccc([N+](=O)[O-])cc1Cl` the Potency was “inactive”.
In the case of `O=C(/C=C/c1cccs1)c1cc(Cl)ccc1OC(=O)N1CCOCC1`, the Potency is reported as 8.28 µM (active).
In the case of `O=C(CSc1nnc(-c2cccs2)n1Cc1ccccc1)N1CCc2ccccc2C1`, the Potency is reported as 10.4 µM (active).
With `CCOC(=O)c1c(C)oc2ccc(OCC(=O)N(CC)CC)cc12` the Potency was “inactive”.
With `COc1ccccc1OCCC(=O)OCC(=O)NCc1ccccc1` the Potency was “inactive”.
In the case of `COC(=O)c1ccc(Nc2ncnc3sccc23)cc1`, the Potency is reported as “inactive”.
With `Cc1cnc(C(=O)N2CCCC(N3CCN(c4ccccc4F)CC3)C2)cn1` (stereo unspecified) the Potency was “inactive”.
With `C=C1c2c(Cl)ccc(O)c2C(O)=C2C(=O)[C@]3(O)C(O)=C(C(N)=O)C(=O)[C@@H](N(C)C)[C@@H]3[C@@H](O)C12` (stereo partly specified) the Potency was 0.738 µM (active).
In the case of `COc1ccccc1CN1CCCC(N2CCN(c3ccc(F)cc3)CC2)C1` (stereo unspecified), the Potency is reported as “inactive”.
For `CCC(=O)c1ccc(OC(=O)/C=C/c2cc(OC)c(OC)c(OC)c2)cc1`, the Potency was “inactive”.
For `COc1cc(Cl)c(C)cc1NC(=O)CN1CCCCCC1`, the Potency was “inactive”.
In the case of `COc1ccc(CNC(=O)C2CCN(C(=O)c3ccccc3)CC2)cc1`, the Potency is reported as “inactive”.
With `COc1ccc(-c2nc3c(s2)CCc2onc(-c4ccc(OC)cc4)c2-3)cc1` the Potency was “inactive”.
For `O=C(NC1CCN(C(=S)Nc2ccc(Cl)cc2)CC1)C1CCCCC1`, the Potency was “inactive”.
In the case of `O=C(Nc1nnc(SCc2c(Cl)cccc2Cl)s1)c1cccc([N+](=O)[O-])c1`, the Potency is reported as “inactive”.
In the case of `CCC(C)N1C(=O)S/C(=C/c2ccc(Sc3nc4ccccc4[nH]3)o2)C1=O` (stereo unspecified), the Potency is reported as 1.65 µM (active).
For `CCCCSc1nc2ccccc2[nH]1`, the Potency was “inactive”.
In the case of `COc1cc2c(cc1OC)C(c1cccc([N+](=O)[O-])c1)=NCC2`, the Potency is reported as “inactive”.
With `CN=C1S/C(=C\c2ccc(Sc3ccc(Cl)cc3)o2)C(=O)N1C` the Potency was “inactive”.
For `CCN(CC)C(=O)Oc1ccc(Br)cc1C(=O)Nc1ccc(F)c(Cl)c1`, the Potency was 11.7 µM (active).
With `Cc1ccc2c(c1)C1CN(C)CCC1N2C(=O)Cn1nnc(-c2ccccc2F)n1` (stereo unspecified) the Potency was “inactive”.
In the case of `CCCCN(C(=O)C1CCC1)c1c(N)n(Cc2ccccc2)c(=O)[nH]c1=O`, the Potency is reported as “inactive”.
In the case of `O=C(NCc1ccccc1Cl)NC(=O)c1csc([N+](=O)[O-])c1`, the Potency is reported as “inactive”.
For `COc1ccc(NC(=S)Nc2ccccc2Cl)cn1`, the Potency was “inactive”.
In the case of `CCOC(=O)c1c(CN2CCOCC2)n(-c2ccccc2)c2ccc(O)cc12`, the Potency is reported as “inactive”.
For `CS(=O)(=O)C1=NN2C(=N)/C(=C\c3ccc(OCCOc4ccccc4)cc3)C(=O)N=C2S1`, the Potency was “inactive”.
In the case of `O=S(=O)(c1cccc(-c2nnc(SC(F)F)n2-c2ccccc2)c1)N1CCCCC1`, the Potency is reported as 7.38 µM (active).
With `CC(C)(C)C(=O)NC1CC2CCCC(C1)N2C(=O)Nc1ccccc1F` (stereo unspecified) the Potency was “inactive”.
For `Cc1ccc2c(c1)C1CN(C)CCC1N2C(=S)Nc1ccc(Cl)cc1Cl` (stereo unspecified), the Potency was “inactive”.
With `CCOc1ccc(S(=O)(=O)N2CCC(c3ccccc3)CC2)cc1C(=O)O` the Potency was “inactive”.
For `CC(=O)Nc1ccccc1OC(=O)N1CCOCC1`, the Potency was “inactive”.
For `CCn1nnnc1SCC(=O)c1ccc(C)cc1C`, the Potency was 7.38 µM (active).
In the case of `COc1ccc(CN2C3CCCC2CC(NC(=O)c2cccc(F)c2)C3)cc1` (stereo unspecified), the Potency is reported as “inactive”.
With `Cc1ccc(S(=O)(=O)N2CCCCC2)cc1C(=O)N1CCN(CCO)CC1` the Potency was “inactive”.
With `Cn1c(=O)oc2cc(S(=O)(=O)NCCC(=O)NCc3ccccc3Cl)ccc21` the Potency was 10.4 µM (active).
For `CCOC(=O)c1c(NC(=O)CCl)sc(C(=O)N(CC)CC)c1C`, the Potency was 9.28 µM (active).
In the case of `CCc1ccc(OCC(O)CN2CCN(CCO)CC2)cc1` (stereo unspecified), the Potency is reported as “inactive”.
With `O=C(O)/C=C/c1ccc(OCCCF)cc1` the Potency was “inactive”.
With `Oc1ccccc1CNc1ncc(Br)cc1Br` the Potency was 13.1 µM (active).
In the case of `O=C(O)CCC(=O)Nc1ccc(OCC2CCCO2)cc1` (stereo unspecified), the Potency is reported as “inactive”.
Potency means the concentration at half of the fitted maximal effect.
